Among the data in PubChem BioAssay (NCI) are growth inhibition values, retold here.

The nature of the assay: NCI Yeast Anticancer Drug Screen. Data for the rad50EPP+ strain (AID 151).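 Note: 0% = growth of vehicle-treated control cultures.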 Conditions: S. cerevisiae rad50 mutant strain, active compounds read high. The protocol:
Growth inhibition of yeast strains with defined genetic alterations is measured as a screen for potential anti-cancer activity. Selected strains with alterations in DNA damage repair or cell cycle control were exposed to compounds and growth inhibition was measured relative to vehicle treated controls. The strain used in this assay is rad50EPP+

Compounds without any hit were thinned out: in the full panel of roughly 79,000, 15% have a hit. Active and inactive are the calls of the source. Cut-off read from the data, not from the text of the source: active = growth inhibition above about 70%; inactive = the rest.

On to `CCCC(=O)Oc1c(C)cc([N+](=O)[O-])cc1[N+](=O)[O-]`, for which the growth inhibition runs as follows: (at 1.2 µM) 35% (inactive); (at 3.7 µM) 77% (active); (at 11.0 µM) 94% (active); (at 33.0 µM) 99% (active); (at 100.0 µM) 99% (active).

In the case of `CC1=C(C(=O)NCc2ccccc2)C(c2ccccc2)C(C(=O)NCc2ccccc2)=C(C)N1`, the growth inhibition is, setting by setting: (at 1.2 µM) -3% (inactive); (at 3.7 µM) -1% (inactive); (at 11.0 µM) 3% (inactive); (at 33.0 µM) 3% (inactive); (at 100.0 µM) 0% (inactive).

For `NC(=S)NC(=S)Nc1ccccc1`, the growth inhibition is -6% (inactive) (at 1.2 µM); -10% (inactive) (at 3.7 µM); -12% (inactive) (at 11.0 µM); -12% (inactive) (at 33.0 µM); -10% (inactive) (at 100.0 µM).

Consider `O=c1[nH]c2ccc(Cl)cc2o1`, for which the growth inhibition reads like this: (at 1.2 µM) -43% (inactive); (at 3.7 µM) -42% (inactive); (at 11.0 µM) -33% (inactive); (at 33.0 µM) -52% (inactive); (at 100.0 µM) -64% (inactive).

As to `CCCCNC1CCC2(SCCS2)c2[nH]c3ccccc3c21` (stereo not given), the growth inhibition (at 1.2 µM) is -2% (inactive); the growth inhibition (at 3.7 µM) was -1% (inactive); the growth inhibition (at 11.0 µM) is -2% (inactive); the growth inhibition (at 33.0 µM) was -4% (inactive); the growth inhibition (at 100.0 µM) is 7% (inactive).

Consider `COC1=C(OC)C(=O)C(Sc2ccc3ccccc3c2)=CC1=O`, for which the growth inhibition is, setting by setting: (at 1.2 µM) -29% (inactive); (at 3.7 µM) -10% (inactive); (at 11.0 µM) 67% (inactive); (at 33.0 µM) 95% (active); (at 100.0 µM) 97% (active).

Regarding `Cc1ccc(NC(=O)/C(CC2N=c3c(ccc4c(O)c5ccccc5c(O)c34)=NC2O)=N/NC(C)(C)C)cc1` (stereo not given), the growth inhibition is, setting by setting: (at 1.2 µM) 16% (inactive); (at 3.7 µM) 34% (inactive); (at 11.0 µM) 44% (inactive); (at 33.0 µM) 50% (inactive); (at 100.0 µM) 54% (inactive).

Regarding `COc1ccc2[nH]cc([C@@H]3C4CCC(C4)[C@H]3NCc3cccc(CN[C@H]4C5CCC(C5)[C@@H]4c4c[nH]c5ccc(OC)cc45)c3)c2c1`, the growth inhibition was -19% (inactive) (at 1.2 µM); -14% (inactive) (at 3.7 µM); -7% (inactive) (at 11.0 µM); -23% (inactive) (at 33.0 µM); 63% (inactive) (at 100.0 µM).
